Records with an inconclusive call do not appear. A call without a number means that no potency is given here. More than one record can exist for a structure, and the calls need not agree. Calls of active or inactive are those of the source. The call rests on the fitted dose curve; in most records, active means well fitted cell-killing curve with a large enough effect in the repeat runs; inconclusive means weak or mixed curves, or effect the other way; inactive means flat fitted curve, though single readings scatter.
Assay: qHTS RealTime-Glo MT Cell Viability Assay in HEK293 cells - 32 hour (AID 1224868); further: nearly all actives have a fitted effect of over 50% in size
Conditions: RealTime-Glo luminescence; series mostly up to 76.8 µM
How it was run: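 Luminescence generated by NanoLuc from substrate produced by living HEK293 cells served as the viability signal. Each value reflects the reading at its stated time point during continuous 40 h compound exposure at 37 C.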
Potency means the concentration at half of the fitted maximal effect.

SMILES | Potency
CCC(Cc1c(I)cc(I)c(N)c1I)C(=O)O (centres undefined) | inactive
CCO[Si](CCCNC(N)=O)(OCC)OCC | inactive
CCCCCCCCCCC(CO)CCCCCCCC (centres undefined) | inactive
CN1CCOCC1 | inactive
CCCN1C=CN(C)C1 | inactive
Nc1cc([N+](=O)[O-])ccc1C(=O)O | inactive
COc1cc([C@H]2Oc3cc([C@H]4Oc5cc(O)cc(O)c5C(=O)[C@@H]4O)ccc3O[C@@H]2CO)ccc1O | inactive
Cc1ccc(S(=O)(=O)NCl)cc1 | inactive
O=C(O)c1cc(=O)[nH]c(=O)[nH]1 | inactive
[O-]/[N+](=N\O)c1ccccc1 | inactive
CC(=O)Nc1ccc2c(c1)Cc1cc(NC(C)=O)ccc1-2 | inactive
Cc1ccc(C(C)(C)C)c(O)c1 | inactive
C[C@]12C=CC(=O)C=C1CC[C@H]1[C@@H]3C[C@@H](O)[C@](O)(C(=O)CO)[C@@]3(C)C[C@H](O)[C@@]12F | inactive
Cc1ccc2c(c1)C(=O)OC2=O | inactive
c1ccc2c(c1)ccc1ncccc12 | inactive
FC(F)(F)C(Cl)Br (centres undefined) | inactive
CC(C)=CCO | inactive
CC(=O)Oc1c(C)c(C)c2c(c1C)CC[C@@](C)(CCC[C@H](C)CCC[C@H](C)CCCC(C)C)O2 | inactive
CC(=O)[C@@]1(O)CC[C@H]2[C@@H]3C[C@H](C)C4=CC(=O)C=C[C@]4(C)[C@@]3(F)[C@@H](O)C[C@@]21C | 19.5 µM (active) and inactive
Cc1ccc(C)c(O)c1 | inactive
[Na+] | inactive
C1COCCN1 | inactive
OCCNCCO | inactive
COC(=O)c1ccc(C)cc1 | inactive
